# Test results taken from PubChem BioAssay AID1159580 (chemical genetic matrix, 2015).
# About 2,000 (36%) of roughly 5,500 compounds were called active. Inconclusive results (about 18%) are left out. Some of the results follow. Values without a mark were called inactive. No stated cut-off is given here; in the data, active means normalized growth mostly below about 0.91 (no sharp cut-off); inconclusive means no clear call, values can overlap the other calls; inactive means mostly above about 0.92.
# Experiment: chemical genetic growth profiling, strain panel (AID 1159580);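 further: tested at 20 µM; growth read once vehicle control cultures reached saturation at 30 °C; 1 = growth at the plate median or of vehicle wells; lower values mean less growth of the strain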
# Conditions: S. cerevisiae deletion strains, growth OD
# [1] = locus YAR019C, strain CDC15, hits give low values
# [2] = locus YBL105C, strain PKC1, hits give low values
# [3] = locus YBR135W, strain CKS1, hits give low values
# [4] = locus YBR136W, strain MEC1, hits give low values
# [5] = locus YBR160W, strain CDC28, hits give low values
# [6] = locus YDL017W, strain CDC7, hits give low values
# [7] = locus YDL028C, strain MPS1, hits give low values
# [8] = locus YDL101C, strain DUN1, hits give low values
# [9] = locus YDL108W, strain KIN28, hits give low values
# [10] = locus YDL132W, strain cdc53, hits give low values
# [11] = locus YDL214C, strain PRR2, hits give low values
# [12] = locus YDR052C, strain DBF4, hits give low values
# [13] = locus YDR054C, strain cdc34, hits give low values
# [14] = locus YDR226W, strain ADK1, hits give low values
# [15] = locus YDR477W, strain SNF1, hits give low values
# [16] = locus YER123W, strain YCK3, hits give low values
# [17] = locus YER133W, strain GLC7, hits give low values
# [18] = locus YFL009W, strain cdc4, hits give low values
# [19] = locus YFL029C, strain CAK1, hits give low values
# [20] = locus YFR003C, strain YPI1, hits give low values
# [21] = locus YFR019W, strain FAB1, hits give low values
# [22] = locus YFR028C, strain CDC14, hits give low values
# [23] = locus YGR040W, strain KSS1, hits give low values
# [24] = locus YGR052W, strain FMP48, hits give low values
# [25] = locus YGR092W, strain DBF2, hits give low values
# [26] = locus YHR030C, strain SLT2, hits give low values
# [27] = locus YHR079C, strain IRE1, hits give low values
# [28] = locus YHR082C, strain KSP1, hits give low values
# [29] = locus YHR205W, strain SCH9, hits give low values
# [30] = locus YIL147C, strain SLN1, hits give low values
# [31] = locus YJL095W, strain BCK1, hits give low values
# [32] = locus YJL128C, strain PBS2, hits give low values
# [33] = locus YJL157C, strain FAR1, hits give low values
# [34] = locus YJR016C, strain ILV3, hits give low values
# [35] = locus YJR066W, strain TOR1 (second series), hits give low values
# [36] = locus YJR066W, strain TOR1, hits give low values
# [37] = locus YKL048C, strain ELM1, hits give low values
# [38] = locus YKL067W, strain YNK1, hits give low values
# [39] = locus YKL101W, strain HSL1, hits give low values
# [40] = locus YKL193C, strain SDS22, hits give low values
# [41] = locus YKL203C, strain TOR2, hits give low values
# [42] = locus YLR113W, strain HOG1, hits give low values
# [43] = locus YLR133W, strain CKI1, hits give low values
# [44] = locus YLR403W, strain SFP1, hits give low values
# [45] = locus YML070W, strain DAK1, hits give low values
# [46] = locus YMR001C, strain CDC5, hits give low values
# [47] = locus YMR205C, strain PFK2 (second series), hits give low values
# [48] = locus YMR277W, strain FCP1, hits give low values
# [49] = locus YNL006W, strain LST8, hits give low values
# [50] = locus YNL020C, strain ARK1, hits give low values
# [51] = locus YNL161W, strain CBK1, hits give low values
# [52] = locus YNL183C, strain NPR1, hits give low values
# [53] = locus YNL207W, strain RIO2, hits give low values
# [54] = locus YNL222W, strain SSU72, hits give low values
# [55] = locus YNL307C, strain MCK1 (second series), hits give low values
# [56] = locus YOL078W, strain AVO1, hits give low values
# [57] = locus YOL136C, strain PFK27, hits give low values
# [58] = locus YOR061W, strain CKA2, hits give low values
# [59] = locus YOR119C, strain RIO1, hits give low values
# [60] = locus YOR231W, strain MKK1, hits give low values
# [61] = locus YOR329C, strain SCD5, hits give low values
# [62] = locus YPL031C, strain PHO85, hits give low values
# [63] = locus YPL153C, strain RAD53, hits give low values
# [64] = locus YPL204W, strain HRR25, hits give low values
# [65] = locus YPL209C, strain IPL1, hits give low values
# [66] = locus YPL256C, strain CLN2, hits give low values
# [67] = locus YPR025C, strain CCL1, hits give low values
# [68] = locus YPR106W, strain ISR1, hits give low values
# [69] = locus YPR111W, strain DBF20, hits give low values
# [70] = strain NNK1, hits give low values
# [71] = strain TSCII, hits give low values
smiles,measurement,setting,value
Cc1cc(Cl)ccc1NC(=S)NNC(=S)Nc1ccc(F)cc1,normalized growth,[1],0.968
same,normalized growth,[2],0.974
same,normalized growth,[3],0.972
same,normalized growth,[4],0.97
same,normalized growth,[5],0.966
same,normalized growth,[6],0.975
same,normalized growth,[7],0.969
same,normalized growth,[8],0.973
same,normalized growth,[9],0.97
same,normalized growth,[10],0.966
same,normalized growth,[11],0.943
same,normalized growth,[12],0.968
same,normalized growth,[13],0.943
same,normalized growth,[14],0.971
same,normalized growth,[15],0.898
same,normalized growth,[16],0.878
same,normalized growth,[17],0.925
same,normalized growth,[18],0.964
same,normalized growth,[19],0.965
same,normalized growth,[20],0.957
same,normalized growth,[21],0.964
same,normalized growth,[22],0.956
same,normalized growth,[23],0.912
same,normalized growth,[24],1.04
same,normalized growth,[25],0.863
same,normalized growth,[26],0.763 (active)
same,normalized growth,[27],0.902
same,normalized growth,[28],0.986
same,normalized growth,[29],0.914
same,normalized growth,[30],0.964
same,normalized growth,[31],0.869
same,normalized growth,[32],0.93
same,normalized growth,[33],0.919
same,normalized growth,[34],0.96
same,normalized growth,[35],0.911
same,normalized growth,[36],0.917
same,normalized growth,[37],0.97
same,normalized growth,[38],0.916
same,normalized growth,[39],0.935
same,normalized growth,[40],0.964
same,normalized growth,[41],0.954
same,normalized growth,[42],0.929
same,normalized growth,[43],0.926
same,normalized growth,[44],0.896
same,normalized growth,[45],0.928
same,normalized growth,[46],0.965
same,normalized growth,[47],0.939
same,normalized growth,[48],0.95
same,normalized growth,[49],0.964
same,normalized growth,[50],0.921
same,normalized growth,[51],0.973
same,normalized growth,[52],0.923
same,normalized growth,[53],0.961
same,normalized growth,[54],0.972
same,normalized growth,[55],0.9
same,normalized growth,[56],0.957
same,normalized growth,[57],0.916
same,normalized growth,[58],0.937
same,normalized growth,[59],0.977
same,normalized growth,[60],0.924
same,normalized growth,[61],0.972
same,normalized growth,[62],0.899
same,normalized growth,[63],0.884
same,normalized growth,[64],0.861
same,normalized growth,[65],0.969
same,normalized growth,[66],0.904
same,normalized growth,[67],0.973
same,normalized growth,[68],0.971
same,normalized growth,[69],0.969
same,normalized growth,[70],0.96
same,normalized growth,[71],0.966
CCOC(=O)/C(=N/Nc1c(Cl)cccc1Cl)c1csc(N)n1,normalized growth,[1],0.968
same,normalized growth,[2],0.982
same,normalized growth,[3],0.973
same,normalized growth,[4],0.972
same,normalized growth,[5],0.984
same,normalized growth,[6],0.98
same,normalized growth,[7],0.975
same,normalized growth,[8],0.986
same,normalized growth,[9],0.97
same,normalized growth,[10],0.971
same,normalized growth,[11],0.89
same,normalized growth,[12],0.973
same,normalized growth,[13],0.996
same,normalized growth,[14],0.973
same,normalized growth,[15],0.864
same,normalized growth,[16],0.906
same,normalized growth,[17],0.868
same,normalized growth,[18],0.959
same,normalized growth,[19],0.966
same,normalized growth,[20],0.97
same,normalized growth,[21],0.971
same,normalized growth,[22],0.968
same,normalized growth,[23],0.884
same,normalized growth,[24],0.933
same,normalized growth,[25],0.834
same,normalized growth,[26],0.69 (active)
same,normalized growth,[27],0.837
same,normalized growth,[28],0.973
same,normalized growth,[29],0.994
same,normalized growth,[30],0.968
same,normalized growth,[31],0.873
same,normalized growth,[32],0.995
same,normalized growth,[33],0.864
same,normalized growth,[34],0.976
same,normalized growth,[35],0.868
same,normalized growth,[36],0.906
same,normalized growth,[37],0.986
same,normalized growth,[38],0.892
same,normalized growth,[39],0.918
same,normalized growth,[40],0.976
same,normalized growth,[41],0.921
same,normalized growth,[42],0.801 (active)
same,normalized growth,[43],0.913
same,normalized growth,[44],0.864
same,normalized growth,[45],0.889
same,normalized growth,[46],0.976
same,normalized growth,[47],0.925
same,normalized growth,[48],0.975
same,normalized growth,[49],0.968
same,normalized growth,[50],0.904
same,normalized growth,[51],0.969
same,normalized growth,[52],0.91
same,normalized growth,[53],0.947
same,normalized growth,[54],0.969
same,normalized growth,[55],0.898
same,normalized growth,[56],0.978
same,normalized growth,[57],0.893
same,normalized growth,[58],0.906
same,normalized growth,[59],0.975
same,normalized growth,[60],0.864
same,normalized growth,[61],0.975
same,normalized growth,[62],0.852
same,normalized growth,[63],0.858
same,normalized growth,[64],0.805
same,normalized growth,[65],0.973
same,normalized growth,[66],0.859 (active)
same,normalized growth,[67],0.976
same,normalized growth,[68],0.966
same,normalized growth,[69],0.947
same,normalized growth,[70],0.97
same,normalized growth,[71],0.963
